# Source: PubChem
# Rows were chosen to be rich in hits. Some 0.98% of all compounds tested hit in one or more screens of this group.
# Mtb UGM inh = blocks M. tuberculosis UGM enzyme. purified UGM, fluorescence polarization probe displacement. AID 504406. actives 0.06% (n = 320,000). inhibition, % at 10 µM; in the data active means inhibition above about 10%, passing the limit was not always enough; inconclusive means no clear call, values can overlap the other calls
# Target sequence (P9WIQ1 whole entry, looked up): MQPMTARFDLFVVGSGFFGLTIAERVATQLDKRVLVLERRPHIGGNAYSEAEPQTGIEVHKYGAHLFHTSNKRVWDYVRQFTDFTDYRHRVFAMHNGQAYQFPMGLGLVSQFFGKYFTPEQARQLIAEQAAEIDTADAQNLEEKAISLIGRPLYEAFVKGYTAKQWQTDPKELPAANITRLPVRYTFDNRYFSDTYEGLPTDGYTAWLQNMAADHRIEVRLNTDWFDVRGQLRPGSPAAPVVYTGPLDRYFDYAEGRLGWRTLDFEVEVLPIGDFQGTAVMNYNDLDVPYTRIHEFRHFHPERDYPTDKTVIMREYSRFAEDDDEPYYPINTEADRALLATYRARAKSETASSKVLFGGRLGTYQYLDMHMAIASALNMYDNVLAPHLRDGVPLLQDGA
# Mtb betalactam = beta-lactam sensitization of Mtb H37Rv; actives 0.27% (n = 330,000); M. tuberculosis H37Rv growth with meropenem, percent inhibition; inhibition, % at 25 µM; call rule not given here;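 further: growth measured after seven days incubation then overnight dye step; 0% = bacteria only wells and 100% = bacteria with antibiotic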
# PfHsp40 yeast = rescue of PfHsp40-mediated yeast toxicity; growth rescue, % at 12.5 µM; S. cerevisiae expressing PfHsp40, growth rescue, ATP luminescence; AID 504582; actives 0.68% (n = 340,000); in the data active means growth rescue above about 28%, passing the limit was not always enough; inconclusive means no clear call, values can overlap the other calls;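 further: yeast W303a lacking pdr1 and pdr3 grown in galactose medium; growth measured after three days at 30 °C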
# Y pestis TopoI = Y. pestis Topo-I inhibition via cleavage products | activity, % at 10 µM | actives 0.064% (n = 360,000) | AID 504884 | Y. pestis Topo-I cleavage product accumulation, plate reader; in the data active means activity above about 50%, passing the limit was not always enough; inconclusive means no clear call, values can overlap the other calls
# Rv3671c protease = inhibitors of M. tuberculosis serine protease Rv3671c | P9WHR9 | inhibition, % at 5.96 µM | actives 0.048% (n = 320,000); in the data active means inhibition above about 38%;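 further: extracellular domain of Rv3671c used as enzyme; 0% = enzyme with DMSO and 100% = no enzyme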
# FadD28 binding = inhibitors of Mycobacterium tuberculosis FadD28 bisubstrate binding | FadD28 bisubstrate probe binding, fluorescence polarization | inhibition, % at 12.5 µM | actives 0.22% (n = 360,000) | AID 588549; in the data active means inhibition above about 8.5%, passing the limit was not always enough; inconclusive means no clear call, values can overlap the other calls
# * marks the source's active call; other numbers are inactive results; ? = inconclusive; · = no result given.
SMILES,Mtb UGM inh,Mtb betalactam,PfHsp40 yeast,Y pestis TopoI,Rv3671c protease,FadD28 binding
O=C(N/N=C/c1ccccn1)c1sc2ccccc2c1Cl,2,85,199*,17,8,-7
Cc1cc(=O)n2c(nc3ccccc32)s1,·,·,·,-3,·,1
CCCCCCCCn1c(=O)c(C(=O)OC)c(N)c2ccccc21,1,1,·,19,-1,-9
O=C(c1cc(-c2ccccc2)n[nH]1)N1CCN(S(=O)(=O)c2ccccc2)CC1,0,?,30*,12,-2,-4
CN(C)S(=O)(=O)c1cc(NC(=O)CSc2ncc(C(F)(F)F)cc2Cl)ccc1Cl,0,6,4,3,-39,13*
CN1C(=O)/C(=C/c2cn(CC(=O)N3CCCCC3)c3ccccc23)NC1=S,1,1,-2,0,·,-3
O=C(CSc1cccc[n+]1[O-])Nc1ccccc1C(F)(F)F,-2,-2,-1,2,2,-2
Nc1cc2nc3ccccc3oc-2cc1=O,0,-9,376*,-14,-16,3
Cc1cc(C)nc(SCc2cc(=O)c(OC(=O)c3ccc(S(=O)(=O)N(C)C)cc3)co2)n1,7,4,90*,29,-3,-5
CC(=O)Nc1ccc(Sc2ccc([N+](=O)[O-])o2)cc1,·,·,54*,-3,·,0
O=C(O)c1[nH]c2ccccc2c1C(c1ccccc1)c1c(C(=O)O)[nH]c2ccccc12,1,-4,23,-1,-3,22*
O=C1NC(=O)N(Cc2ccccc2)C(=O)/C1=C\c1ccco1,1,2,-1,-5,-19,28*
Cc1c(C(=O)O)cccc1-n1c(C)cc(/C=N/Nc2ccc([N+](=O)[O-])cn2)c1C,-1,45,0,-5,7,34*
O=C(NCCC1=CCCCC1)c1c(O)nc2sccn2c1=O,·,46,372*,18,-9,-2
O=C(Nc1ccc2c(c1)[C@H]1C[C@@H](CC(=O)N3CCOCC3)O[C@@H](CO)[C@H]1O2)C1CCOCC1,·,·,·,2,·,0
Cc1cccc(NC(=O)N2C[C@H]3C[C@@H](C2)c2cccc(=O)n2C3)c1,7,-4,0,6,-4,-1
CN1CCN(Cc2c(O)ccc3occ(C(=O)c4ccccc4)c23)CC1,2,?,-1,1,-7,1
N/C(=N\OC(=O)c1ccc2ccccc2c1)c1ccccc1Cl,-2,32,87*,1,-20,-6
CCCN(C)C[C@H]1Oc2cc(C#Cc3ccc(F)cc3)ccc2S(=O)(=O)N([C@H](C)CO)C[C@@H]1C,·,·,·,-1,·,-2
Clc1ccc(COn2c(-c3ccccc3)nc3ccccc32)cc1,1,16,3,59*,-19,-6
COc1cccc(C(=O)/C=C/Nc2ccc(S(=O)(=O)Nc3onc(C)c3C)cc2)c1,2,5,0,-3,-5,-1
Cc1[nH]n(-c2ccccc2)c(=O)c1C(=O)c1cccc(F)c1,1,11,-1,-5,-9,1
Cc1ccc(F)c(S(=O)(=O)NC(=O)C2(C)CCN2C(=O)c2cccc3ccccc23)c1 (configuration not stated),·,·,·,0,·,-2
CCOc1cccc(/C=C/c2ccc3cccc(O)c3n2)c1OC,-2,100,168*,-8,-4,-3
CCCCCCN1C[C@H](n2cc(-c3ccc(F)cc3)nn2)[C@@H](O)C[C@@H]1c1ccc(OC)cc1,·,·,·,-3,·,-3
SMILES,Mtb UGM inh,Mtb betalactam,PfHsp40 yeast,Y pestis TopoI,Rv3671c protease,FadD28 binding
Cc1ccccc1C(=O)NNC(=S)NC(=O)c1ccccc1,-2,97,169*,-3,4,1
O=C(NC1CCCCC1)c1ccc2c(c1)OCO2,-1,2,0,4,2,-1
CCCOC(=O)CC1C(=O)NCCN1Cc1cc(OC)cc(OC)c1 (configuration not stated),2,-7,40*,-6,-5,-5
CCOc1ccccc1CNC(c1ccccc1)c1ccccc1,-1,7,1,52*,2,-3
CCCCCNC(=O)c1ccc2c(=O)[nH]c3c(C(=O)NCC4CCCO4)sc(=S)n3c2c1 (configuration not stated),0,99,1,14,0,17*
C[C@@H]1CN([C@H](C)CO)C(=O)CCCn2nncc2CO[C@@H]1CN(C)C(=O)Nc1ccnc(N2CCOCC2)c1,·,·,·,1,·,0
Cc1ccc(CNc2ccc(O)cc2)cc1,·,·,0,-18,·,12*
COc1ccc(C(=O)Nc2cccc([N+](=O)[O-])c2)cc1Br,1,9,0,-4,8,-6
COc1cc(/C=N/NC(=O)c2c(-c3c(Cl)cccc3Cl)noc2C)ccc1OCC(N)=O,·,·,-2,10,·,1
Cc1cc2oc(=O)cc(-c3ccccc3)c2c(C)c1-c1ccc(O)cc1,·,·,5,11,·,0
Cc1ccc(/C=C2\SC(=S)N(C(Cc3ccccc3)C(=O)O)C2=O)cc1 (configuration not stated),-3,8,161*,1,-7,-6
CC1=C(C)/C(=N\OS(=O)(=O)c2ccc(C)cc2)C=CC1=O,-1,100,424*,-3,-6,0
CCC(=O)c1ccc(OCC(=O)Nc2nc(-c3cccnc3)cs2)cc1,-1,2,0,5,-15,-1
COc1cc(C(=O)Nc2nc(-c3cccs3)cs2)cc(OC)c1OC,0,3,41*,1,-150,-7
C/C(=N\NC(=O)c1ccccc1O)C1C(=O)c2ccccc2C1=O,1,6,-1,-7,22,?
CC(=O)NC(c1cccs1)c1cc([N+](=O)[O-])c2cccnc2c1O (configuration not stated),1,16,243*,-13,-24,0
COc1ccc2c(c1)Cc1cc(NC(=O)c3ccccc3-c3ccccc3C(=O)O)ccc1-2,·,·,·,12,·,11*
Cc1ccc(C(=O)NNC(=S)NC(=O)c2ccccc2)cc1,1,98,17,-2,1,?
CCCn1nc(C(=O)Nc2cc(OCC)c(N3CCOCC3)cc2OCC)c2ccccc2c1=O,·,·,1,4,·,-2
O=C(O)c1cccc(-n2sc3ccccc3c2=O)c1,1,1,52*,-5,4,-2
CCCc1nc2ccc(Cl)cn2c1Cc1ccc(C)cc1,·,·,·,·,·,-5
COc1ccccc1N(C)S(=O)(=O)c1ccc(Cl)c(C(=O)NNC(=O)c2ccccc2O)c1,3,2,218*,-2,16,-1
Cc1cc2nc(-c3cccc(Br)c3)c(CC(C)(C)C)n2c(C)c1Br,·,·,·,·,·,-1
O=C(C1COc2ccccc2O1)N1CCN(c2ccccc2F)CC1 (configuration not stated),1,-6,0,4,2,0
CCC(C)(C)n1nnnc1C(c1ccncc1)N1CCN(c2cccc(OC)c2)CC1 (configuration not stated),0,2,-2,-1,3,1
